# According to PMC4242493, “Sequence specificity incompletely defines the genome-wide occupancy of Myc”:
# In all, about 33,000 sequences were measured (“normalized occupancy”: median about 0.075, highest 2% from about 0.095 on). The sample holds the highest values, similar sequences and a random draw of the others, so the mix is not that of the screen.
# Target: MaxL homodimer (Homo sapiens, UniProt P61244 1-160)
# Experiment: universal protein-binding microarray (PBM); PBS-based mixture, 10 nM His-tagged protein dimer, 2% milk, 200 ng/uL BSA, 50 ng/uL salmon testes DNA, 0.02% TX-100; detection with Alexa 488 anti-His antibody;; high values mean tight binding
# Settings: protein: recombinant; tags: C-terminal His-tag (pET21a); chain copies: 2; dsDNA, one strand shown
# Summary of the method: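 A His-tagged protein dimer at 10 nM was incubated on Agilent 4 x 44 K arrays of the 'all 10-mer' universal design, then labelled with 10 ng/μL fluorophore-conjugated anti-His antibody and scanned on a GenePix 4400A. A fluorescence intensity was assigned to each 8-mer. Binding occupancy is each such intensity normalised to that of the highest-ranked one.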
# Chain of MaxL homodimer (P61244 whole entry): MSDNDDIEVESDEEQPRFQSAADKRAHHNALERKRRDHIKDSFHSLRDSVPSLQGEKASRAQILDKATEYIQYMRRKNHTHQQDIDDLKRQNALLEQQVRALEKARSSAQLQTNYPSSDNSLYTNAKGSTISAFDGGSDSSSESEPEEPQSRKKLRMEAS
row,Sequence,binding signal [normalized occupancy]
1,GATGCGGC,0.0788
2,GCGTGTTA,0.101
3,ATTGAAGC,0.0724
4,CAGTTGCA,0.0721
5,ACCATGGA,0.0861
6,CATGCTAG,0.106
7,AAACACGG,0.0741
8,ACATCGTC,0.0753
9,GCATGCAA,0.0988
10,TACGGGCA,0.0723
11,GCGTGTAA,0.0923
12,AGGTGTTG,0.0828
13,AACAACCA,0.0769
14,TATTCCGA,0.072
15,CCCGTGAC,0.0826
16,CAAGTCGC,0.0719
17,CAGGTGGA,0.0861
18,CCCGTGTA,0.0861
19,ATGTGGGG,0.0878
20,AACCAAGT,0.0721
21,CACCCACC,0.0828
22,CCTCGTGA,0.125
23,CCGTGACG,0.0782
24,CTTGCACA,0.0801
25,ACGCACCT,0.0799

row,Sequence,binding signal [normalized occupancy]
1,AAACGAGG,0.081
2,ACGTAGCG,0.0805
3,AACGTTGC,0.0766
4,ACAGCGTG,0.123
5,ACAATGCG,0.0867
6,ATGCATTA,0.0869
7,ATGTCAAT,0.0778
8,CAACTTAG,0.0721
9,AGCGCGTG,0.117
10,AATGCATT,0.0797
11,AACGACTG,0.0722
12,AAGTGATT,0.0761
13,ATTATTTG,0.0793
14,CAACGAGA,0.0767
15,CGCGTTTC,0.0778
16,ACGTGGCG,0.107
17,ATACATGA,0.0834
18,ATCATGAT,0.0928
19,AGGTGACG,0.075
20,CGCACCAA,0.0722
21,AAACATGA,0.0907
22,ATAAGAGG,0.073
23,GACATTGC,0.0757
24,ATCCGTGG,0.078
25,ATGATGCG,0.0869

row,Sequence,binding signal [normalized occupancy]
1,ATGGCATG,0.0968
2,AAGTAGGA,0.0726
3,ACATTTGA,0.0788
4,GACGTGAA,0.0766
5,CCACGCTC,0.0965
6,CCGCGTGC,0.145
7,GACATGTC,0.0872
8,CCTAGAAC,0.0744
9,TACGAACA,0.0754
10,ACACGTGT,0.545
11,GTTTGGAA,0.0754
12,CAAATGAG,0.0793
13,AATATGTA,0.0801
14,GCCTCTCC,0.076
15,AACGCGTG,0.123
16,ACATGGGG,0.101
17,GCGCGTTA,0.0795
18,TATGCTCA,0.0848
19,AAACATGG,0.0874
20,ACCGCATC,0.0749
21,AACACGTG,0.706
22,ACCTCATG,0.113
23,AACCACGG,0.0843
24,TAAGTACA,0.0831
25,CACCTGAG,0.0741

row,Sequence,binding signal [normalized occupancy]
1,AGCACGTC,0.081
2,TACATCTA,0.0787
3,AAACACGT,0.106
4,CCATGCGG,0.145
5,ATACGTGA,0.081
6,AACATTTA,0.0795
7,GACGCGTA,0.0737
8,ACATGTCC,0.0918
9,CAGCAATG,0.082
10,CTGCACGC,0.0997
11,CTGACCTC,0.0774
12,ACACATTG,0.102
13,CACCTGGG,0.0841
14,CCACACCA,0.0899
15,CCTATTAA,0.0743
16,AACGCGAA,0.0761
17,CACGAGCG,0.082
18,AGGCATGC,0.1
19,CGCGTGGC,0.154
20,GCAAAGGA,0.0773
21,CTATGCTC,0.0822
22,CGCGTGTA,0.123
23,CACGTTGG,0.122
24,CACGTTCG,0.0852
25,ATTCATGC,0.0905

row,Sequence,binding signal [normalized occupancy]
1,CATGAGAG,0.0941
2,CCCCATTC,0.0826
3,CACGCACC,0.0913
4,GGCATGCA,0.109
5,GATGCGTA,0.0807
6,ACGTGAAA,0.097
7,AGTGCTAG,0.0731
8,AAGACAGG,0.0727
9,CCATGGAC,0.0837
10,ACCCATGA,0.0882
11,CTTCATGC,0.0794
12,GAACTAAC,0.0734
13,GCCCACCC,0.087
14,CAGTAGAA,0.0771
15,AGGTGGTG,0.0873
16,CCACATGG,0.227
17,CTGCACAA,0.0745
18,AGCGTGGG,0.113
19,ACCATATG,0.118
20,GCACGCTA,0.101
21,CCCCACGC,0.0979
22,GTCGTGTA,0.0822
23,AGCGTGGA,0.106
24,AACTGTAC,0.0732
25,AACATGCC,0.089

row,Sequence,binding signal [normalized occupancy]
1,CGACGCGA,0.0735
2,GACGGCGA,0.0752
3,AAGTGGGA,0.0771
4,AAGAGGGC,0.0738
5,AAACTAAC,0.0741
6,GAACGTGA,0.0801
7,GGCCACGA,0.0815
8,AGTGCACA,0.0838
9,AATGGTAC,0.0764
10,CAAATGTA,0.0834
11,CAACGCTC,0.0772
12,CAGCATAA,0.0808
13,CGGGTGGC,0.0775
14,CGCGTGAA,0.105
15,CAAAATGG,0.0769
16,GCACGTGA,0.36
17,ATCGTGGG,0.0895
18,ACATGGGC,0.0848
19,CCATATGA,0.0926
20,GATGGCAA,0.0752
21,AGGTGTAG,0.0785
22,GGTCTTTA,0.0763
23,CCTTAACC,0.0754
24,ACGTGCAG,0.101
25,AACGCGTA,0.0792

row,Sequence,binding signal [normalized occupancy]
1,ACACGACT,0.0807
2,CCCACAAA,0.075
3,TTCTCAAA,0.0808
4,AAATGACC,0.0764
5,CATGTGAC,0.168
6,AACGTTTC,0.0739
7,AGACCATC,0.0766
8,CGACGTCA,0.0748
9,CGATTTCA,0.072
10,AATGCACC,0.0777
11,CCGTGCTC,0.0737
12,ATGACTAC,0.0811
13,AGCCACGC,0.109
14,ATGGACTA,0.0826
15,GATGCCGA,0.0738
16,CGCTGACA,0.0773
17,GCACCTTA,0.0768
18,CCCCATGA,0.0895
19,AACGTAGC,0.0749
20,CAACGCGC,0.0787
21,CCTATGCG,0.0749
22,CGCATCCG,0.0736
23,ATGCGTGC,0.0969
24,ATACACGC,0.102
